Screening data from PubChem BioAssay.
Compounds with a hit are over-represented: about 12% of the library has one in this group of screens.
Pf growth 48h: Primary qHTS for delayed death inhibitors of the malarial parasite plastid, 48 hour incubation; Potency, µM (top dose mostly 28.7 µM), most hits filed as inhibitors; AID 504832, 2011; 310,000 tested, 5.9% active; P. falciparum luciferase growth in erythrocytes, 48 h
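Firefly luciferase activity from engineered P. falciparum reports growth; inhibitors lower the luminescent signal. Cultures contained 2% hematocrit erythrocytes at 0.1% final parasitemia.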
AmpC no deterg: qHTS Inhibitors of AmpC Beta-Lactamase (assay without detergent); P00811; AmpC nitrocefin hydrolysis, absorbance 480 nm, 0.0001% Triton; Potency, µM (series often up to 57.1 µM), hits mostly inhibitors; 330,000 tested, 0.52% active; AID 485341, 2010; also: nearly all actives have a fitted effect of over 20% in size
Target sequence (P00811 whole entry, looked up): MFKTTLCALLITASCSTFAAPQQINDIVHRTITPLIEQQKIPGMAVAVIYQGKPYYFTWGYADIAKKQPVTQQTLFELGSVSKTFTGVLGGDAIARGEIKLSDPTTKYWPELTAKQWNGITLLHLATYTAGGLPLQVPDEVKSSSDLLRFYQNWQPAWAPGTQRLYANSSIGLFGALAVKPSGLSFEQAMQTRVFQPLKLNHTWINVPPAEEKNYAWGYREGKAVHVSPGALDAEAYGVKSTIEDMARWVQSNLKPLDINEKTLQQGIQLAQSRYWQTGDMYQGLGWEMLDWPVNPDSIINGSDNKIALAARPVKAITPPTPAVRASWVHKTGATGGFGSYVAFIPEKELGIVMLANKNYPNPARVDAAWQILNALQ
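AmpC (5.3 nM in the dispensed reagent) in 20 mM phosphate pH 7.0 with 0.01% (detergent screen) or 0.0001% Triton X-100 was preincubated with compounds for 15 min at room temperature. Nitrocefin was then added from an 800 uM solution, and hydrolysis was followed at 480 nm.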
SARS PLpro yeast: qHTS of Yeast-based Assay for SARS-CoV PLP; 330,000 tested, 0.19% active; S. cerevisiae expressing SARS-CoV PLpro, growth rescue; AID 485353, 2010; Potency, µM (titrated, usually from 32.9 µM), hits mostly activators; calls by dose curve; also: nearly all actives have a fitted effect of over 55% in size
AmpC inh detg: qHTS Inhibitors of AmpC Beta-Lactamase (assay with detergent) | AmpC hydrolysis of nitrocefin, absorbance 480 nm, 0.01% Triton | 370,000 tested, 0.041% active | Potency, µM (top dose mostly 114 µM), most hits filed as inhibitors; also: nearly all actives have a fitted effect of over 25% in size
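AmpC (5.3 nM in the dispensed reagent) in 20 mM phosphate pH 7.0 with 0.01% (detergent screen) or 0.0001% Triton X-100 was preincubated with compounds for 15 min at room temperature. Nitrocefin was then added from an 800 uM solution, and hydrolysis was followed at 480 nm.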
Sm TGR block: qHTS Assay for the Inhibitors of Schistosoma Mansoni Peroxiredoxins; Schistosoma mansoni thioredoxin glutathione reductase (TGR), Q962Y6; purified TGR, DTNB reduction, TNB absorbance 405 nm; Potency, µM (titrated, usually from 114 µM), usual class: inhibitors; 360,000 tested, 3% active; also: nearly all actives have a fitted effect of over 60% in size
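Kinetic colorimetric format: TGR-catalysed, NADPH-driven DTNB reduction monitored via TNB absorbance. Enzyme dispensed at 20 nM; compound exposure 15 min at room temperature before reaction start.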
Pf growth 96h: Primary qHTS for delayed death inhibitors of the malarial parasite plastid, 96 hour incubation. P. falciparum luciferase reporter growth, 96 h. Potency, µM (highest dose often 28.7 µM), most hits filed as inhibitors. 320,000 tested, 6.9% active. AID 504834, 2011
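P. falciparum expressing integrated firefly luciferase grown in erythrocytes (2% hematocrit, 0.05% parasitemia final) with compounds for 96 hours at 37 C, 5% CO2. Growth inhibition read as loss of luminescence after adding luciferase detection reagent.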
Numbers stand for hits; . = inactive; ? = inconclusive; / = no result given. Unless noted, calls follow the shape of the dose curve; as a rule, active = well fitted curve in the direction sought with a large enough effect; inconclusive = small, poorly fitted or top-dose-only effect, or another doubt; inactive = no such curve, though single readings can be large; an effect the other way counts as inactive or inconclusive.

SMILES | Pf growth 48h | AmpC no deterg | SARS PLpro yeast | AmpC inh detg | Sm TGR block | Pf growth 96h
COc1cccc(NC(=O)CN(C)C(C)C(=O)Nc2ccc(S(=O)(=O)N3CCOCC3)cc2)c1 (centres undefined) | 5.2µM | . | . | . | . | 4.7µM
CCCn1c2ccccc2c2cnn(CC(=O)NCCCN3CCN(c4ccccc4)CC3)c(=O)c21 | . | . | . | . | . | 0.33µM
COc1ccc2nc(NC(=O)C3CC(=O)N(c4ccccc4)C3)sc2c1 (centres undefined) | . | . | / | . | . | .
NC(=O)c1cc(Cl)ccc1OCC(=O)NC1CC1 | / | . | . | / | / | /
O=C(c1cc(-c2ccc(Cl)cc2)on1)N1CCN(c2ccc(F)cc2)CC1 | . | . | . | ? | . | ?
COC(=O)C1=C(c2ccc(F)cc2OCc2ccccc2)C[C@@H]2CC[C@H]1N2C(=O)NCc1ccc(N(C)C)cc1 | 11.7µM | . | . | . | . | ?
Cc1ccccc1CNC(=O)CN(c1ccccc1Cl)S(C)(=O)=O | . | . | . | . | . | ?
Cc1oc2ccc(O)c(CN3CCN(Cc4ccccc4)CC3)c2c1C(=O)Nc1cccc(Cl)c1C | / | / | / | . | . | /
COc1ccccc1NC(=O)Cn1c(=O)n(Cc2ccc3c(c2)OCO3)c(=O)c2oc3ccccc3c21 | / | / | / | . | . | /
CN(C)CCCNc1oc(-c2ccccc2Cl)nc1S(=O)(=O)c1ccccc1 | . | . | . | . | . | ?
CCOc1ccc(S(=O)(=O)NC(C)(C)C)cc1-c1nc2c(C(C)(C)C)nn(C)c2c(=O)[nH]1 | 4.7µM | . | ? | . | . | .
Cc1ccc(Nc2nc(-c3ccccc3)c(CC(=O)O)s2)cc1 | . | ? | . | ? | . | ?
CCOc1cc(/C=N/NC(=O)c2ccc(CN3CCOCC3)cc2)ccc1OC | . | . | . | . | / | .
CC(Oc1ccc(C#N)cc1)C(=O)Nc1ccc(-n2cnnn2)cc1 (centres undefined) | 4.7µM | . | . | ? | . | 3.3µM
COc1ccc(N2C(=O)NC(=O)/C(=C/c3ccc([N+](=O)[O-])s3)C2=O)cc1 | . | . | . | . | 7.08µM | .
CC(=O)Nc1ccc(N2S(=O)(=O)c3ccccc3S2(=O)=O)cc1 | . | . | . | . | . | 12µM
Cc1ccc(N(Cc2cccs2)C(=O)c2ccccc2)cc1 | / | / | / | . | . | /
O=C(CN1CCN(c2ccccc2O)CC1)Nc1cc(S(=O)(=O)N2CCCC2)ccc1Cl | 4.1µM | . | . | ? | . | 3.3µM
CCc1ccccc1NC(=O)CCS(=O)(=O)c1ccc(Br)cc1 | / | . | . | . | . | .
COC(=O)CN(C)C1CC(=O)N(c2ccc(Cl)cc2)C1=O (centres undefined) | . | . | . | ? | 6.3µM | .
CCOc1ccc(C(=O)NC2CCN(C(=O)Nc3ccc(F)cc3)CC2)cc1 | . | . | . | . | . | ?
CC(CC(=O)NCc1ccc(Cl)cc1)CC1=NS(=O)(=O)c2ccccc2N1 (centres undefined) | / | / | / | . | . | /
CCc1ccc(C(=O)NC(=S)Nc2ccc3c(c2)OCCO3)cc1 | . | . | . | . | . | 8.3µM
O=C(CSc1cccc[n+]1[O-])c1cc(Cl)ccc1Cl | ? | . | . | . | . | 0.83µM
COCCn1c(C)cc(O)c(C(c2ccccc2OC)N2CCCCC2)c1=O (centres undefined) | / | / | / | . | 10µM | /
Cc1ccc(N2CC(C(=O)NC3=NCCS3)CC2=O)cc1C (centres undefined) | ? | . | . | ? | . | /
Cc1cc2oc(C(=O)N(Cc3ccco3)C3CCS(=O)(=O)C3)cc(=O)c2cc1Cl (centres undefined) | . | ? | . | . | 50µM | .
Cn1nc([N+](=O)[O-])c(C(C#N)c2ccccn2)c(Cl)c1=O (centres undefined) | ? | . | . | ? | 4.5µM | .
C=C(C)COc1ccc(-c2nc(N)ncc2Oc2ccccc2OC)c(O)c1 | ? | . | . | . | . | ?
